Data as given in PubChem BioAssay (NCI).
The panel holds about 79,000 compounds, 15% with a hit somewhere; the sample as a whole holds those more often. Rule as the data show it: active = growth inhibition above about 70%; inactive = the rest.

Legend:
[1] = NCI Yeast Anticancer Drug Screen. Data for the rad50 strain (AID 155);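 also: 0% = growth of vehicle-only cultures of the same strain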; conditions: S. cerevisiae rad50 strain growth inhibition; at 50.0 µM; stronger effect = higher value
In short: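 DNA repair mutant yeast, compound exposure, growth read-out; inhibition is taken relative to vehicle.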

[2] = NCI Yeast Anticancer Drug Screen. Data for the mec2-1 strain (AID 157); conditions: S. cerevisiae mec2-1 strain, at 50.0 µM, stronger effect = higher value
In short: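 Readout is yeast growth inhibition, normalised to vehicle-treated controls, in the mec2-1 strain exposed to compound.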

[3] = NCI Yeast Anticancer Drug Screen. Data for the sgs1 mgt1 strain (AID 161);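 also: 0% = growth of cultures given vehicle only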; conditions: S. cerevisiae sgs1 mgt1 strain, at 50.0 µM, stronger effect = higher value
In short: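 Percent growth inhibition was derived by comparing compound-exposed mutant yeast with vehicle-exposed cultures. The strain carries alterations in DNA damage repair.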

[4] = NCI Yeast Anticancer Drug Screen. Data for the cln2 rad14 strain (AID 165);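 also: 0% = growth equal to vehicle treated cultures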; conditions: S. cerevisiae cln2 rad14 strain, at 50.0 µM, stronger effect = higher value
In short: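 Relative to vehicle controls, growth inhibition of compound-treated cln2 rad14 yeast was recorded.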

[5] = NCI Yeast Anticancer Drug Screen. Data for the bub3 strain (AID 167); conditions: S. cerevisiae bub3 mutant strain, at 50.0 µM, stronger effect = higher value
In short: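 In this screen, a yeast mutant lacking normal mitotic checkpoint function is challenged with compound. Relative growth versus vehicle gives the inhibition value.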

[6] = NCI Yeast Anticancer Drug Screen. Data for the mlh1 rad18 strain (AID 175); conditions: S. cerevisiae mlh1 rad18 strain growth inhibition; at 50.0 µM; stronger effect = higher value
In short: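 Test agents were incubated with a yeast strain of defined genotype (DNA damage repair defect). Inhibition of growth was derived by comparison with vehicle-exposed cultures.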

Measured: growth inhibition

CCCCCC(C(C)=O)C(C)=O
inactive: [1] -17.5% | [2] -19.6% | [3] -15.1% | [4] 0.45% | [5] -15.8% | [6] -15.6%

Cc1cccc2cc3ccc4ccccc4c3cc12
inactive: [1] 29.7% | [2] 13.8% | [3] 21.9% | [4] 14.8% | [5] 4.1% | [6] 20.6%

O=[N+]([O-])c1ccc(N/N=C/C2CCCCCC2)c([N+](=O)[O-])c1
inactive: [1] 11.4% | [2] 13.6% | [3] -0.75% | [4] -147% | [5] -14.7% | [6] 4%

CC1(CO)CCCC1NCCNC1CCCC1(C)CO (stereo unspecified)
inactive: [1] 8.6% | [2] -6.7% | [3] 3.35% | [4] 10.3% | [5] -27.9% | [6] 15.5%

COC(=O)CCC(=O)c1ccc2c(c1)CCC2
inactive: [1] -3.25% | [2] -26.2% | [3] 17.2% | [4] 3% | [5] 33.5% | [6] 7.65%

NCCc1c(-c2cccnc2)[nH]c2ccccc12
inactive: [1] -14.5% | [2] -9.1% | [3] -2.75% | [4] -25.4% | [5] 7.6% | [6] 1.1%

O=[N+]([O-])c1cc(F)ccc1Sc1ccccc1
inactive: [1] 49.2% | [2] 23.4% | [3] 38.9% | [4] 39.8% | [5] 20.6% | [6] 40.6%

CCC(=O)Oc1cc(C(C)(C)C)c(OC(=O)CC)cc1C(C)(C)C
inactive: [1] 3.45% | [2] -13.9% | [3] 10.6% | [4] 12.3% | [5] 10.9% | [6] 35.4%

CN(C)c1ccc(C=Nc2ccc3c(c2)C(N2CCOCC2)c2ccccc2-3)cc1 (stereo unspecified)
inactive: [1] -14.7% | [2] -7% | [3] -38.1% | [4] -5.3% | [5] -15.8% | [6] 0.35%

O=C1/C(=C/c2ccccc2)CN(C(=O)/C=C/c2ccccc2)C/C1=C\c1ccccc1
inactive: [1] -23.6% | [2] -19.8% | [3] -52% | [4] -8.15% | [5] -11.6% | [6] -33.2%

CC(=O)NC(Cc1ccc(F)cc1)C(=O)O (stereo unspecified)
inactive: [1] -1.75% | [2] -7.85% | [3] -18.1% | [4] -19.7% | [5] -27.6% | [6] -17.9%

COc1cc(O)c(O)cc1C(C)(C)C
inactive: [1] 35.9% | [2] 24.6% | [3] 45.4% | [4] -11.7% | [5] 36.5% | [6] -1.25%

Cc1cc(C)c(NS(=O)c2cccc(Cl)c2)c(C)c1 (stereo unspecified)
inactive: [1] -29.1% | [2] -26.3% | [3] -59.2% | [4] 1.35% | [5] -35.2% | [6] -50.2%

Cc1cc(S(=O)(=O)NC(=NCC(=O)NN)NN)c(S)cc1Cl
inactive: [1] -9.85% | [2] 2.65% | [3] -16.6% | [4] -6.95% | [5] 1.3% | [6] 15.4%

O=C(O)CCCCc1ccc2ccccc2c1
inactive: [1] 4% | [2] 15.4% | [3] 16.4% | [4] 29.2% | [5] 5.95% | [6] 26.8%

CN1CC(C(N)=O)=CC(C(N)=O)C1 (stereo unspecified)
inactive: [1] -5.25% | [2] -9.2% | [3] -8.15% | [4] -0.6% | [5] 9.25% | [6] 7.5%

CCCCn1nnnc1N
inactive: [1] 3.45% | [2] 6.4% | [3] -8.2% | [4] 12% | [5] 17.8% | [6] 6.85%

C/C(=N\Nc1ccccc1)c1sc(-c2nc(C)c(/C(C)=N/Nc3ccccc3)s2)nc1C
inactive: [1] 24.3% | [2] -3.2% | [3] 14.3% | [4] -29% | [5] 17.6% | [6] 25.2%

CCC(CO)Nc1nc2c(Cl)cc(Cl)cc2c2ccccc12 (stereo unspecified)
inactive: [1] 11.1% | [2] 1.55% | [3] 18.4% | [4] -12.3% | [5] 12% | [6] 41.2%

CC(=O)OC1CC2CCC1(c1ccccc1)C2 (stereo unspecified)
inactive: [1] 0.85% | [2] -25.1% | [3] 0.4% | [4] 14.4% | [5] -1.2% | [6] 3.15%

COc1cc(CCNC(=O)CC(C)C)ccc1OCc1ccccc1
inactive: [1] -14.9% | [2] -27% | [3] 1.35% | [4] -30.5% | [5] -11.9% | [6] -15.9%
